Source: PubChem BioAssay AID751 (NMMLSC, 2007)
Hit rate of the full screen: of about 24,000 compounds, about 40 (0.2%) were called active. What follows is part of a selection rich in actives, with near analogues and random picks from the rest. A number with no mark means an inactive call.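 The calls were made as follows: active = inhibition of disassembly above about 33% (limit read from the data); inconclusive = likely self-fluorescent, control bead median signal at least 40; inactive = the rest.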

What follows are compounds tested on 26S proteasome (yeast, GFP-tagged, ATP-dependent disassembly) (assay: inhibitors of ATP-driven 26S proteasome dissociation, primary screen, biochemical, bead-based flow cytometry, GFP-tagged proteasome (AID 751;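 also: plate controls were ATP control with full disassembly for no effect and ATP-gamma-S intact proteasomes for full effect; higher percent means more bead fluorescence retained so stronger block of disassembly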)). Conditions: anti-FLAG beads, stronger effect = higher value, concentration not given here.

In order of rising inhibition of disassembly:
1. Cc1noc(/C=C/N(C)C)c1S(=O)(=O)N1CCCC(C(=O)NCc2ccco2)C1 (configuration not stated)  -7.75%
2. Cc1cc(Nc2ccc(Br)cc2F)n2ncnc2n1  -4.6%
3. COc1cccc(Nc2nnc(SCC(=O)N3CC(C)OC(C)C3)s2)c1 (configuration not stated)  -3.96%
4. CCc1ccc(NC(=O)CSc2nc3ccccc3c(=O)n2CCN2CCOCC2)cc1  -3.37%
5. COCCNC(=S)c1ccc(OC)cc1  -2.83%
6. O=C(Nc1c2c(nn1-c1ccc(F)cc1)CS(=O)C2)C12CC3CC(CC(C3)C1)C2 (configuration not stated)  -2.52%
7. Cc1nonc1NC(=O)c1ccccc1Br  -2.02%
8. O=C(NCCCN1CCN(Cc2ccccc2)CC1)C1CCN(S(=O)(=O)N2CCCC2)CC1  -1.86%
9. Cc1nnc(NC(=O)CCC(=O)N2CCC(C)CC2)s1  -1.57%
10. COc1cccc(-n2c(Cc3cc(=O)[nH]c(=O)[nH]3)nnc2SCC(=O)Nc2ccccc2)c1  -1.55%
11. COc1ccc(-c2c(C)nn3c(N4CCC(C(=O)N5CCCCC5)CC4)cc(C)nc23)cc1OC  -1.42%
12. Cc1nc2sc(C(c3ccco3)N3CCC4(CC3)OCCO4)c(O)n2n1 (configuration not stated)  -1.33%
13. CCn1cc(C(=O)N2CCN(C3CCCCC3)CC2)c2cc(OC)c(OC)cc2c1=O  -1.25%
14. COc1cc(C2C(C(=O)Nc3ccccc3OC)=C(C)Nc3ncnn32)ccc1O (configuration not stated)  -1.23%
15. COc1ccc(N2C(=O)CCC(C(=O)N(C)C3CCCCC3)C2c2ccc(OC)c(OC)c2)cc1 (configuration not stated)  -1.19%
16. O=C(CCCN1C(=O)C2C3C=CC(C3)C2C1=O)N1CCN(c2ccccc2)CC1 (configuration not stated)  -1.14%
17. O=C(COc1ccccc1F)NC1CC1  -1.13%
18. COCCCN(C(=O)Cn1ncc2c(=O)oc3ccc(C)cc3c21)C(C)c1ccncc1 (configuration not stated)  -1.07%
19. COc1ccc(OC)c(NC(=O)CC(Cc2ccccc2OC)C(=O)O)c1 (configuration not stated)  -1.04%
20. O=C(Nc1nc2ccc(S(=O)(=O)N3CCCC3)cc2s1)C1CCCO1 (configuration not stated)  -0.99%
21. NS(=O)(=O)c1cc2c(cc1Cl)NC(C(Cl)Cl)NS2(=O)=O (configuration not stated)  -0.98%
22. O=C(CCN1C(=O)c2ccncc2C1=O)Nc1ccc2c(c1)OCCO2  -0.98%
23. O=C(CN1C(=O)COc2ccccc21)NCCN1CCc2ccccc2C1  -0.95%
24. CCCn1nnc2sc3c(c2c1=O)CCC(C)C3 (configuration not stated)  -0.93%
25. CCCn1cc(SCC(N)=O)c2ccccc21  -0.93%
26. O=C(CN1CCN(c2ccccc2F)CC1)c1ccc2c(c1)OCO2  -0.87%
27. CC(C(=O)N1CCOCC1)N1c2cccc3cccc(c23)S1(=O)=O (configuration not stated)  -0.85%
28. COc1ccc2oc(=O)c(C(=O)N3CCN(c4ccccc4F)CC3)cc2c1  -0.83%
29. C=CCn1c(COc2ccccc2F)nnc1SCC(=O)N1CC(=O)Nc2ccccc21  -0.82%
30. CCOC(=O)N1CCN(C(=O)c2n[nH]c(=O)c3ccccc23)CC1  -0.81%
31. Cc1oc(-c2ccccc2F)nc1CS(=O)(=O)CC(=O)NCCCN(C)C1CCCCC1  -0.8%
32. Cn1c(C(=O)NCCN2CCc3ccccc3C2)cc2c(=O)[nH]c3ccccc3c21  -0.79%
33. Cc1cc(C(=O)O)c(S(C)(=O)=O)s1  -0.75%
34. CCc1nnc(NC(=O)CCC(=O)O)s1  -0.71%
35. Fc1ccccc1C(c1nnnn1Cc1ccc2c(c1)OCO2)N1CCN(Cc2ccccc2)CC1 (configuration not stated)  -0.69%
36. CCOc1cc2[nH]c(=S)n(CCCN3CCCC3=O)c(=O)c2cc1OCC  -0.66%
37. CCOc1ccc(OCC)c(NC(=O)C(NS(=O)(=O)c2ccc3c(c2)oc(=O)n3C)C(C)C)c1 (configuration not stated)  -0.66%
38. CN1CCN(CCCNC(=O)c2cc3c(=O)oc4ccccc4c3s2)CC1  -0.65%
39. Cc1ccccc1C(=O)NCCN=C1NS(=O)(=O)c2ccccc21  -0.63%
40. CCOC(=O)N1CCC(NC(=O)CN2C(=O)COc3ccc(C(C)(C)C)cc32)CC1  -0.61%
41. CCn1cc(C(=O)NC2CCCCCC2)c(=O)c2cc(S(=O)(=O)N3CCCCC3)ccc21  -0.53%
42. CN(Cc1ccccc1)C(=O)CCNC(=O)Cn1cnc2ccccc2c1=O  -0.53%
43. COc1ccccc1NC(=O)CN1CCN(S(=O)(=O)c2ccc(Br)cc2)CC1  -0.52%
44. COc1ccc(Cn2nnc3c(=O)[nH]c(C4CCN(C(=O)c5ccccc5Cl)CC4)nc32)cc1  -0.42%
45. O=C1CC(c2cccc(F)c2)C2=C(CCCC2=O)N1 (configuration not stated)  -0.41%
46. COc1ccc(CN2CN(C(C)C)CSC2=S)cc1  -0.35%
47. CCC(C(=O)Nc1ncccn1)(C(F)(F)F)C(F)(F)F  -0.33%
48. CN(CC(=O)NC1CCCCC1)S(=O)(=O)c1cccc2cccnc12  -0.29%
49. COc1ccc(C2C3=C(OC(C)=O)c4ccccc4C3=Nc3c2c(=O)n(C)c(=O)n3C)cc1 (configuration not stated)  -0.28%
50. C#CCN1C(=O)C(O)(CC(=O)c2cc(OC)ccc2OC)c2ccccc21 (configuration not stated)  -0.27%
51. Cc1noc(C)c1S(=O)(=O)N(CC(=O)NCc1ccc(Cl)cc1)c1ccc2c(c1)OCO2  -0.25%
52. COc1ccc2c(c1)CCc1c(C(=O)N3CCCC3)noc1-2  -0.25%
53. Cc1ccc(C(c2sc3nc(C)nn3c2O)N2CCN(c3ccc(F)cc3)CC2)cc1 (configuration not stated)  -0.24%
54. CC1C=CCC2C(=O)N(c3cccc(C(=O)N4CCCCCC4)c3)C(=O)C12 (configuration not stated)  -0.22%
55. Cc1nc2ncnn2c(C)c1CCC(=O)N1CCN(C(=O)c2ccco2)CC1  -0.22%
56. CC1CCCN(C(=O)c2ccc3c(c2)C(=O)N(CCC2=CCCCC2)C3=O)C1 (configuration not stated)  -0.2%
57. CCOC(=O)c1nnn(CC(=O)Nc2cccc(F)c2)c1C(=O)OCC  -0.09%
58. Nc1ccc(-n2nncc2-c2ccco2)cc1  -0.06%
59. CC(=O)Nc1cc2ccc(OC(C)=O)cc2oc1=O  0.02%
60. CCSc1nc2c(c(=O)[nH]1)C(c1cccnc1)C(C(=O)OC(C)C)=C(C)N2 (configuration not stated)  0.035%
61. COCCn1c(CN(Cc2ccccc2)Cc2ccccc2)nc2c1c(=O)n(C)c(=O)n2C  0.04%
62. CCOc1ccccc1NC(=O)C1CCC(CNc2c(N3CCOCC3)c(=O)c2=O)CC1 (configuration not stated)  0.11%
63. CCOc1cc2c(cc1OCC)C(C(=O)O)C(c1ccc(OC)c(O)c1)N(C)C2=O (configuration not stated)  0.12%
64. Cc1cccc(NC(=O)CSc2nnc(NC(=O)CN3CCOCC3)s2)c1  0.22%
65. CCCCc1nc2c(=O)[nH]c3ccccc3c2o1  0.25%
66. CC(NC(=O)CN1CCN(Cc2ccc(Cl)cc2)C1=O)c1ccc2c(c1)OCCO2 (configuration not stated)  0.26%
67. CCN(CC)C(=O)N1CCN(C(=O)c2ccc(C)cn2)CC1  0.26%
68. COc1ccc(S(=O)(=O)NC2(C(F)(F)F)N=C3SCCN3C2=O)cc1 (configuration not stated)  0.29%
69. O=C(C(NS(=O)(=O)c1cccc2nsnc12)c1ccccc1)N1CCN(c2ccccn2)CC1 (configuration not stated)  0.34%
70. CC12COC3(C(=O)Nc4ccc(Cl)cn4)CC1CCC32C (configuration not stated)  0.35%
71. CC(=O)Nc1ccc(S(=O)(=O)N2CCC(N(C)CCC(C)C)CC2)cc1  0.37%
72. CCCn1c(C(O)c2ccc(OCC)cc2)nc2ccccc21 (configuration not stated)  0.49%
73. CCN(CCCNC(=O)C1CCN(S(=O)(=O)c2cnc[nH]2)CC1)c1ccccc1  0.49%
74. COc1ccccc1C(=O)NCCn1cc(SCC(=O)NCc2ccco2)c2ccccc21  0.52%
75. CCCCNC(=O)c1c[nH]c2ccc(S(=O)(=O)Nc3ccc(OCC)cc3)cc2c1=O  0.53%
76. Cc1c2cnn(-c3ccccc3)c(=O)c2c(C)n1CCCC(=O)N1CCN(C)CC1  0.62%
77. CCOC(=O)CN1CC23C=CC(O2)C(C(=O)Nc2ccc(F)cc2)C3C1=O (configuration not stated)  0.62%
78. CC(C)CNS(=O)(=O)c1ccc(OCC(=O)Nc2ccc3c(c2)OCO3)c(Cl)c1  0.65%
79. Cc1ccc(C2CC(c3cccc(Br)c3)n3nc(N)nc3N2)cc1 (configuration not stated)  0.65%
80. Cc1c(C(=O)N2CC(C)OC(C)C2)sc2nc(-c3ccccc3)cn12 (configuration not stated)  0.65%
81. CCn1ncc(C2=NOC(C(=O)Nc3ccccc3C(=O)OC)C2)c1C (configuration not stated)  0.71%
82. CCCCOC(=O)Nc1nccs1  0.85%
83. CCOC(=O)c1sc(=S)n2c1[nH]c(=O)c1ccc(C(=O)OC)cc12  0.98%
84. Nc1nonc1-c1nc2ccccc2n1CCC(=O)O  1.19%
85. Cc1noc(C)c1S(=O)(=O)Nc1ccc(C(=O)O)cc1  1.24%
86. CCCOC(=O)Nc1sc2c(c1C(=O)OCC)CCC2  1.34%
87. O=C(NC1(C(F)(F)F)N=C2SCCN2C1=O)c1ccco1 (configuration not stated)  1.38%
88. Cc1cc(Nc2cccc(C)c2C)n2ncnc2n1  1.4%
89. Nc1nc(SCCOc2ccccc2)n[nH]1  1.41%
90. Cc1ccsc1C(C(=O)NC1CCCCC1)N(C(=O)Cc1cccs1)C1CC1 (configuration not stated)  1.54%
91. CN1C(=O)c2ccccc2C(C(=O)NCCCN2CCCC2)C1c1c[nH]c2ccccc12 (configuration not stated)  1.77%
92. Cc1cccc2c1N(CC(=O)OC(C)C)C(=O)C2=O  1.8%
93. Cc1ccc(S(=O)(=O)N(C)CC(=O)NC2CCCC2)cc1  1.94%
94. COc1cc(C(O)c2nc3ccccc3n2C)cc(OC)c1OC (configuration not stated)  1.95%
95. COc1ccc(-c2nc(CS(=O)CC(=O)N3CCc4ccccc4C3)c(C)o2)cc1 (configuration not stated)  1.96%
96. CC(=O)NCC(=O)N(C)C(C(=O)Nc1ccc2c(c1)OCCO2)c1ccccc1 (configuration not stated)  2.08%
97. O=C(CN1CCN(c2ncc(C(F)(F)F)cc2Cl)CC1)Nc1ccc2c(c1)OCO2  2.15%
98. CCN(CC)S(=O)(=O)c1ccc(NC(=O)CN(c2cccc(F)c2)S(C)(=O)=O)cc1  2.21%
99. Cc1c2cn[nH]c(=O)c2c(C)n1Cc1ccc(F)cc1  2.63%
100. O=C(c1ccc2c(c1)N(Cc1ccc(F)cc1)C(=O)CS2)N1CCOCC1  3.05%
101. CCOC(=O)N1CCN(S(=O)(=O)c2cc(Br)cc3c2N(C(=O)C2CC2)CC3)CC1  3.18%
102. CC(=O)C1C(c2cccc(Oc3ccccc3)c2)NC(=O)NC1(O)C(F)(F)F (configuration not stated)  3.33%
103. O=C(c1ccccc1)c1ccc2nc(N3CCCCC3)c3nncn3c2c1  3.43%
104. CC1CCC(NC(=O)c2ccc(N3CCCC3=O)cc2)CC1 (configuration not stated)  5.08%
105. COc1ccccc1N1CCN(c2nc3ccccc3n3nnnc23)CC1  22.2%
106. COc1ccc(OC)c(N=Cc2c(O)[nH]c3ccccc23)c1  25.8%

With `CCN(c1ccc2c(c1)OCO2)S(=O)(=O)c1cc(Br)cc2c1N(C(=O)C1CC1)CC2` the inhibition of disassembly was 28.9% (active).
